According to PubChem BioAssay AID602198 (NMMLSC, 2012):
Measured potencies and affinities stand elsewhere. Activity calls are given as the source filed them. How the calls were made is not given here.

Assay: yeast V-ATPase proton pumping modulator potency, dose response, S. cerevisiae, pHLuorin, cherry pick 2 (AID 602198)

Row | SMILES | outcome
1 | COc1ccc(N2C(=O)/C(=C/c3ccc(C)o3)C(=O)NC2=S)cc1 | inactive
2 | Cc1ccsc1/C=C1\C(=O)NC(=S)N(C)C1=O | inactive
